Here are results for six compounds from PubChem BioAssay (NCI).

Test systems include NCI-H23 lung; NCI-H226 lung; NCI-H322M lung; HOP-62 NSCLC; NCI-H460 lung; HOP-92 NSCLC; NCI-H522 lung; A549/ATCC NSCLC; 786-0 renal; COLO 205 colon; DU-145 prostate; K-562 leukemia; MALME-3M melanoma; MDA-MB-231 breast; RXF 393 renal; SF-268 CNS; SF-295 CNS; SF-539 CNS; UACC-257 melanoma; M14 melanoma.
What all share (test): NCI-60 one-dose screen, 48 h (100 = growth as untreated, 0 = no growth, -100 = all killed)
Common to all, as to details: 10 µM unless noted

This is part of a sample that, as a whole, favours compounds with a hit. Of some 83,000 tested, about 20% had one in any assay.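 Values shown are percent growth following 48 h exposure of cells in 96-well plates to a single concentration of compound; below 10 was considered active.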 Unmarked numbers belong to inactive results. Active and inactive are the calls of the source.

Regarding `NC(N)=Nc1nc2ccccc2o1`, the growth in the assay on NCI-H23 lung is 108%; with NCI-H226 lung it was 107%; in the assay with NCI-H322M lung it was 106%; in the assay on HOP-62 NSCLC, 88.4%; with NCI-H460 lung it was 99.8%; in the assay on HOP-92 NSCLC, -9.02% (active). For the same compound, the growth is 107% in the assay with NCI-H522 lung; 109% with A549/ATCC NSCLC; 109% in the assay on 786-0 renal; 138% in the assay on COLO 205 colon; 89.3% in the assay with DU-145 prostate; 104% in the assay with K-562 leukemia. In addition, the growth is 119% in the assay with MALME-3M melanoma; 103% with MDA-MB-231 breast; 114% with RXF 393 renal; 88.4% in the assay on SF-268 CNS; 112% in the assay on SF-295 CNS; 96.2% with SF-539 CNS. Further, the growth with UACC-257 melanoma is 121%; in the assay with M14 melanoma, 80%.
For `Cc1cc(C2=NNC(=O)Cc3cc4c(cc32)OCCO4)cc(C)c1N`, the growth in the assay with NCI-H23 lung was 44.2%; with NCI-H226 lung, 75.1%; with NCI-H322M lung it was 44.9%; with HOP-62 NSCLC, 37.4%; in the assay on NCI-H460 lung, 17.6%; in the assay on HOP-92 NSCLC, 69%. Further, the growth with NCI-H522 lung was -20.1% (active); in the assay on A549/ATCC NSCLC, 50.7%; in the assay on 786-0 renal it was 32.5%; with COLO 205 colon it was 9.99% (active); in the assay on DU-145 prostate, 19.3%; with K-562 leukemia, 25.5%. The growth is 32.3% with MALME-3M melanoma; 67.5% in the assay on MDA-MB-231 breast; 37.7% with RXF 393 renal; 44.6% in the assay on SF-268 CNS; 17.1% with SF-295 CNS; 19.4% in the assay with SF-539 CNS. Also, the values for the growth in the assay on UACC-257 melanoma and in the assay with M14 melanoma were 60.1% and 13.4%, respectively.
As for `COc1ccc(-c2nc3sc(-c4cc(OC)c(OC)c(OC)c4)nn3c2/C=C2/C(=O)Nc3ccc(F)cc32)cc1`, the growth is 2.52% (active) with NCI-H23 lung; 110% with NCI-H226 lung; -59.4% (active) with NCI-H322M lung; 4.69% (active) in the assay with HOP-62 NSCLC; -26.6% (active) with NCI-H460 lung; -58.8% (active) in the assay with HOP-92 NSCLC. Further, the growth is 8.56% (active) with NCI-H522 lung; -63.6% (active) with A549/ATCC NSCLC; -50.3% (active) with 786-0 renal; -43.8% (active) in the assay on COLO 205 colon; -61.9% (active) with DU-145 prostate; 19.9% in the assay with K-562 leukemia. Also, the growth was -48.3% (active) in the assay with MALME-3M melanoma; -31% (active) in the assay with MDA-MB-231 breast; -32% (active) in the assay with RXF 393 renal; -7.6% (active) in the assay with SF-268 CNS; -17.2% (active) in the assay on SF-295 CNS; 97.7% in the assay with SF-539 CNS. In addition, the growth in the assay with UACC-257 melanoma is -25% (active); in the assay on M14 melanoma, -53.4% (active).
In the case of `C=C1C(=O)O[C@H]2[C@H]1CC/C(Cn1cc(CNC(=O)Cc3cn(C(=O)c4ccc(Cl)cc4)c4ccc(OC)cc34)nn1)=C\CC[C@@]1(C)O[C@@H]21`, the growth with NCI-H23 lung was 19.7%; with NCI-H226 lung it was 70.9%; with NCI-H322M lung, 88.3%; with HOP-62 NSCLC, 78.6%; in the assay on NCI-H460 lung it was 88.5%; with HOP-92 NSCLC, -65.8% (active). The growth is -50.7% (active) with NCI-H522 lung; 68.4% in the assay on A549/ATCC NSCLC; -82.7% (active) in the assay with 786-0 renal; -74% (active) with COLO 205 colon; 31.9% in the assay with DU-145 prostate; -22.6% (active) in the assay with K-562 leukemia. In addition, the growth was -76.1% (active) in the assay on MALME-3M melanoma; -24.1% (active) in the assay on MDA-MB-231 breast; -61.3% (active) with RXF 393 renal; 9.83% (active) with SF-268 CNS; 83.5% in the assay with SF-295 CNS; -83.7% (active) with SF-539 CNS. Moreover, the growth in the assay with UACC-257 melanoma is 10.4%; in the assay on M14 melanoma, -32.4% (active).
As for `COc1ccc2[nH]c(=O)c3c4ccccc4cn3c2c1`, the growth with NCI-H23 lung was 39.4%; in the assay with NCI-H226 lung, 37%; in the assay on NCI-H322M lung, 11.6%; in the assay on HOP-62 NSCLC, 39.3%; in the assay on NCI-H460 lung, 2.51% (active); in the assay with HOP-92 NSCLC, 33.7%. Also, the growth in the assay on NCI-H522 lung is 3.62% (active); with A549/ATCC NSCLC it was 40.1%; with 786-0 renal, 17.7%; in the assay on COLO 205 colon, 0.252% (active); with DU-145 prostate, 11.3%; in the assay on K-562 leukemia, 4.25% (active). Besides, the growth in the assay with MALME-3M melanoma is 12.6%; with MDA-MB-231 breast, 28.5%; in the assay on RXF 393 renal, -25.2% (active); in the assay with SF-268 CNS, 1.5% (active); in the assay with SF-295 CNS, -2.6% (active); in the assay on SF-539 CNS, 9.14% (active). The growth is 51.3% with UACC-257 melanoma and 23.9% with M14 melanoma.
Turning to `O=C1NC(=C(Cl)Cl)/C(=N/S(=O)(=O)N2CCC(C3(C(F)(F)F)N=N3)CC2)N1`, the growth with NCI-H23 lung is 45.3%; in the assay on NCI-H226 lung, 106%; in the assay with NCI-H322M lung it was 95.8%; with HOP-62 NSCLC, 104%; in the assay with NCI-H460 lung, 100%; in the assay with HOP-92 NSCLC it was 87%. Moreover, the growth was -58% (active) in the assay with NCI-H522 lung; 106% in the assay with A549/ATCC NSCLC; 103% in the assay on 786-0 renal; 26% in the assay with COLO 205 colon; 102% in the assay with DU-145 prostate; 8.72% (active) with K-562 leukemia. The growth in the assay with MALME-3M melanoma was 100%; with MDA-MB-231 breast, 71.2%; with RXF 393 renal it was 79.5%; with SF-268 CNS it was 86%; in the assay with SF-295 CNS it was 101%; in the assay on SF-539 CNS, 98.2%. Further, the values for the growth in the assay with UACC-257 melanoma and in the assay with M14 melanoma were 97.2% and 98.9%, respectively.
